Hit rate of the full screen: of about 310,000 compounds, about 3,900 (1.3%) were called active.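 How the source made its calls: active means compounds whose thallium flux B-score, printed positive for inhibition, exceeds three library SD while starting fluorescence stays within three; inactive means the rest.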 Many of the other results were omitted from the sample, so actives are more common in it than they were.

Sequence of Potassium voltage-gated channel subfamily KQT member 1 (Homo sapiens) (P51787 whole entry, looked up): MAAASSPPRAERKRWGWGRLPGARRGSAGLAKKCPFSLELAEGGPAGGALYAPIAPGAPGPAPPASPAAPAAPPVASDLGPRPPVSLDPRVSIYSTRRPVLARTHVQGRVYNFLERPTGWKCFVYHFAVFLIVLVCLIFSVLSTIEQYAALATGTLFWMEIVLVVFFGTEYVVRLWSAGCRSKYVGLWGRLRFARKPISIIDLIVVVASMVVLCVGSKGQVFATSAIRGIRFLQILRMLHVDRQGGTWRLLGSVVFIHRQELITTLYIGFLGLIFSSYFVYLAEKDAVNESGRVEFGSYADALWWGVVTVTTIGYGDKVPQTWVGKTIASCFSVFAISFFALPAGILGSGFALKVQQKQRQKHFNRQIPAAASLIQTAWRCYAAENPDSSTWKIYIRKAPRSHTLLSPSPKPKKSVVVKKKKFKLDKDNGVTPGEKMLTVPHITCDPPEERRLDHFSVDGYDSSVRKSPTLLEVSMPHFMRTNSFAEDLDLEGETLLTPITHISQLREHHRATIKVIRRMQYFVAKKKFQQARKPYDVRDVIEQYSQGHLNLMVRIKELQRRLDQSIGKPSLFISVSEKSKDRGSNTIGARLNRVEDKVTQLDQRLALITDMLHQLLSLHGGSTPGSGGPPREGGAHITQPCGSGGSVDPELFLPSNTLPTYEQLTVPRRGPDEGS

This assay has as its target Potassium voltage-gated channel subfamily KQT member 1 (Homo sapiens) (UniProt P51787). As to the kind of experiment: KCNQ1 potassium current blockers – cell-based, thallium flux, high-throughput, primary screen (AID 2642).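 Further: channel opened by potassium depolarization with thallium stimulus after 20 min compound exposure.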 The conditions noted are these: CHO-K1 KCNQ1, FluxOR thallium flux fluorescence, at 10 µM; hits give high values.
In the case of `CC(C)N(C(=O)c1ccc(-c2ccccc2F)cc1)C(C)C`, the B-score entry was “inactive”.

As to `CC(=O)Nc1cccc(NC(=O)c2ccc3c(c2)CCN3S(C)(=O)=O)c1`, the B-score entry was “inactive”.

`Cc1cccc(NC(=O)NC(=S)NC(=O)c2ccccc2)c1`: the B-score entry is “inactive”.

Turning to `Cc1nn2c(c1-c1ccccc1)N=C(c1ccco1)CC2c1ccccc1` (stereo not drawn), the B-score result is “inactive”.

As to `CC12CN(NC(=O)c3ccc(Cl)cc3)C3(C#N)CC1CCC23C` (stereo not drawn), the B-score result was “inactive”.

Turning to `CCC(CC)C(=O)N1CCN(c2cccc(C)c2C)CC1`, the B-score entry is “inactive”.

On to `CS(=O)(=O)N(CC(=O)Nc1ccc(Cl)c(Cl)c1)C1CCCCC1`, for which the B-score is 7 (active).

Regarding `Cc1onc(-c2ccccc2)c1C(=O)NNC(=S)NC(=O)c1ccc(F)cc1`, the B-score result was “inactive”.

For the compound `Cc1c(OC(C)C(=O)N[C@@H](Cc2ccccc2)C(=O)O)ccc2c3c(c(=O)oc12)CCCC3` (stereo partly drawn), the B-score entry was “inactive”.

On to `CC1(c2nnc(Cc3ccccc3)o2)CC(c2ccccc2F)=NO1` (stereo not drawn), for which the B-score result is “inactive”.

`O=C(CN1C(=O)S/C(=C\c2ccccc2Cl)C1=O)NC1C=CS(=O)(=O)C1` (stereo not drawn): the B-score entry was “inactive”.

For the compound `CN1C2CCC1/C(=C\c1ccccc1Cl)C(=O)/C2=C\c1ccccc1Cl`, the B-score was 10 (active).

For `CCc1nc2nc(C)c(NS(=O)(=O)c3ccc4c(c3)CCCC4)c(=O)n2[nH]1`, the B-score entry was “inactive”.

Take `COc1ccccc1N1CCN(C(=O)c2ccc(NC3=NC4CS(=O)(=O)CC4S3)cc2)CC1` (stereo not drawn): the B-score entry is “inactive”.

Take `COc1cccc(C(=O)Nc2nnc(S(=O)(=O)N(C)c3ccccc3)s2)c1`: the B-score entry was “inactive”.

For `CC(C)CCNC(=O)Cn1c(=O)oc2cc(S(=O)(=O)N3CC(C)CC(C)C3)ccc21` (stereo not drawn), the B-score entry is “inactive”.

In the case of `O=C1c2ccccc2C(=O)c2c1cccc2N1CCN(CCO)CC1`, the B-score entry was “inactive”.

Take `Cc1c(C(=O)OC(C)C)sc(NC(=O)c2cccnc2)c1C#N`: the B-score was 9 (active).

As for `COc1ccc(OC)c(C(=O)NC(CC(N)=O)c2ccc(N3CCC(N4CCCCC4)CC3)c([N+](=O)[O-])c2)c1` (stereo not drawn), the B-score result was “inactive”.

On to `O=C(/C=C/Sc1ncn[nH]1)c1ccc(Cl)cc1`, for which the B-score was 7 (active).

In the case of `O=C(CN1C(=O)c2ccccc2C1=O)NCc1ccc(C(=O)O)cc1`, the B-score entry is “inactive”.

Regarding `CCOc1ccc(-c2cc(C(=O)N/N=C/c3ccc(O)cc3)c3ccccc3n2)cc1`, the B-score entry was “inactive”.

As for `COc1cc(NC(=O)c2ccccc2NS(=O)(=O)c2ccc(Cl)s2)cc(OC)c1`, the B-score is 8 (active).

For the compound `Cc1cc(-c2ccc(C)c(S(=O)(=O)Nc3ccc(S(N)(=O)=O)cc3)c2)on1`, the B-score entry is “inactive”.

As for `COc1cccc(COC(=O)C2CCN(S(=O)(=O)c3cccs3)CC2)c1OC`, the B-score result was “inactive”.

For the compound `COc1cccc(NC(=O)CN(C)C(C)C(=O)Nc2ccc(C#N)cc2)c1` (stereo not drawn), the B-score entry was “inactive”.

`CCOc1ccc(CCNC(=O)COC(=O)CCS(=O)(=O)c2ccc(C)cc2)cc1OCC`: the B-score result was “inactive”.

As for `O=C(NCCc1ccccc1)c1ccc2c(c1)N(Cc1ccccc1)CCS2`, the B-score is 10 (active).

The values above are taken from PubChem BioAssay AID2642 (Johns Hopkins Ion Channel Center, 2010).
